These results are taken from PubChem BioAssay AID686964 (The Scripps Research Institute Molecular Screening Center, 2013).

Molecules are shown by their SMILES. Among all 370,000 compounds or so, about 1,100 (0.3%) were called active. The full list was thinned out, with actives kept by preference. Values without a mark were called inactive. No stated cut-off is given here; in the data, active means inhibition above about 13%; inactive means the rest.

The assay deals with Methyl-CpG-binding domain protein 2 (Homo sapiens) (UniProt Q9UBB5). Nature of the assay: MBD2-DBD methyl-oligonucleotide interaction blockers – biochemical, TR-FRET, DNA-binding domain, human, primary screen (AID 686964). The note with it: MBD2 binding to methylated oligonucleotide, at 4.4 µM, stronger effect = higher value. (In general: In TR-FRET formats the signal depends on donor and acceptor labels being close together.)
Methyl-CpG-binding domain protein 2 (Homo sapiens), sequence (Q9UBB5 whole entry, looked up, the tested form may be a part): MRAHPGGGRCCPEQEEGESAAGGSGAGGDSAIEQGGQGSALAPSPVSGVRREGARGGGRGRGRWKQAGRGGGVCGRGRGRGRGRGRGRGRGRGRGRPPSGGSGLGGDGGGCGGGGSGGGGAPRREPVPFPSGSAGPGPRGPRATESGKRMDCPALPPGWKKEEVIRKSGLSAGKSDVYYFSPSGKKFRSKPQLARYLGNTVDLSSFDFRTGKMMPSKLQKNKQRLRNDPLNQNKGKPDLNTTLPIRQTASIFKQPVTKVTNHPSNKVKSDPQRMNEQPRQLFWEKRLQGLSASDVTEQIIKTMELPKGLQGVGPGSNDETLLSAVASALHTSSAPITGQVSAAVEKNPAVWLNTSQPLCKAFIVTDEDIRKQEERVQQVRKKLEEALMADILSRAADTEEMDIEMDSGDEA
As usually defined, the inhibition is the change of the read-out against control, counted positive when it falls. In the case of `COc1ccc(N2C(=O)/C(=C/c3ccco3)C(=O)NC2=S)cc1`, the inhibition is 32% (active).
Then `O=C(O)C1CSC(c2cccnc2)N1` (stereo not given), with -2.74%; and `Cc1ccnc(-n2c(C)cc(/C=C3\C(=O)NC(=S)N(C)C3=O)c2C)c1`, with -7.85%.
For `CO[C@H]([C@H](C)/C=C/N(C)C=O)[C@@H](C)C(=O)CC[C@H](C)[C@H](O)[C@H](C)[C@H]1OC(=O)/C=C/C(C)=C/[C@H](O)[C@H](OC)C[C@@H]2C=CC[C@@H](C[C@H](OC)[C@@]3(CO3)[C@@H](OC)C[C@@H](OC)[C@@H]1C)O2`, the inhibition is 3.68%.
In the case of `CSc1ccc(C(=O)C2CCCN(Cc3ccn[nH]3)C2)cc1` (stereo not given), the inhibition was -7.23%.
Then `COP(=O)(Sc1ccccc1)C(Cc1ccccc1)NC(=O)OCc1ccccc1` (stereo not given), with 1.01%.
As to `COc1cc2nc(N3CCN(C(=O)[C@@H]4CCCO4)CC3)nc(N)c2cc1OC`, the inhibition was 2.48%.
Then `CC(C)c1ccc(-n2c(O)c(/C=N/N3CCOCC3)c(=O)[nH]c2=S)cc1`, with -0.85%; and `O=C1NC(=O)N(Cc2ccco2)C(=O)/C1=C\c1ccc(-c2ccc(F)cc2)o1`, with 31.9% (active); and `CN(C)C(=O)Oc1cc(=O)n2c3c(cccc13)CCC2`, with -1%.
Then `Cc1cc(/C=C2/C(=O)NC(=O)N(Cc3ccco3)C2=O)c(C)n1-c1ccc(C(=O)O)cc1`, with 23.8% (active).
For `O=C(O)CCn1cc(C=C2C(=O)NC(=S)NC2=O)c(-c2cccc(Br)c2)n1`, the inhibition was 2.88%.
Then `COC(=O)C1=C(c2ccccc2OCc2ccccc2)C[C@@H]2CC[C@H]1N2C(=O)NCc1ccc(OC)cc1`, with -6.77%; and `Cc1ccccc1CCC[C@@H](CC1CCCCC1)CN(C)C(=O)Oc1ccccc1`, with -0.69%; and `CC(C)(C)[C@]1(O)C[C@@H]2OC(=O)C[C@@]23C(=O)O[C@@H]2OC(=O)[C@H](O)[C@]213`, with -1.05%.
